An excerpt weighted towards active compounds, which were near 5.1% of everything screened.
GRIN3A LBD mod: binders of NR3A ligand-binding domain, primary screen, biophysical, differential scanning fluorimetry, uHTS | Tm shift relative to glycine control, % at 25 µM | NR3A LBD differential scanning fluorimetry, Tm shift; 0% = protein alone, 100% = glycine-bound protein | Glutamate receptor ionotropic, NMDA 3A (GRIN3A) ligand-binding domain | actives 2.5% (n = 340,000);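 active means melting temperature shift of at least 10% of the positive control shift, at one fixed dose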
CRFR2-BP ag: agonists of CRF-BP/CRF-R2 complex, primary screen, cell-based, HEK293, calcium dye fluorescence, uHTS. CRF-binding protein / CRF receptor 2 complex (human). calcium dye fluorescence (FLIPR); percent of saturating CRF peptide response. activation, % at 13.2 µM. actives 0.46% (n = 350,000). AID 588473, 2011;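 active means activation of at least 50%, plus an integration ratio under a set limit after plate pattern correction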;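 further: plate controls were neutral control wells without compound for no effect and CRF at EC100 for full effect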
MPTP block: mitochondrial permeability transition pore inhibitors, primary screen, biochemical, isolated mouse mitochondria, absorbance; Ca2+ swelling absorbance, 30 min; inhibition, % at 10 µM; actives 1.4% (n = 360,000);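 active means inhibition of 50% or more, scaled per plate between neutral and stimulator controls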;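 further: 0% = DMSO wells given calcium and 100% = 1 mM EGTA wells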
CRFR2-BP antag: antagonists of CRF-BP/CRF-R2 complex, primary screen, cell-based, HEK293, calcium dye fluorescence, uHTS. CRF-induced calcium fluorescence. inhibition, % at 11.8 µM. actives 0.59% (n = 350,000). AID 588475, 2011;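 active means inhibition of the ligand-induced calcium signal above about 50% at the single tested concentration, limit read from the data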
TMEM16A act: TMEM16A chloride channel activators or potentiators, primary screen, cell-based, HTS; AID 623877, 2012; actives 0.3% (n = 340,000); Anoctamin-1 (Mus musculus), Q8BHY3; B-score at 10 µM; HEK293 TMEM16A/YFP-H148Q/I152L, iodide quench fluorescence; active compounds read low;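 active means fluorescence-ratio B-score plate-corrected deviation score at least 3 library SD below zero, with starting fluorescence score within 5 deviations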;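 further: channel opened by trigger with iodide after compound preincubation; score built on the fluorescence ratio of max minus min over baseline; more negative score means more quench and so TMEM16A activation or potentiation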
Target sequence (Q8BHY3 whole entry, looked up): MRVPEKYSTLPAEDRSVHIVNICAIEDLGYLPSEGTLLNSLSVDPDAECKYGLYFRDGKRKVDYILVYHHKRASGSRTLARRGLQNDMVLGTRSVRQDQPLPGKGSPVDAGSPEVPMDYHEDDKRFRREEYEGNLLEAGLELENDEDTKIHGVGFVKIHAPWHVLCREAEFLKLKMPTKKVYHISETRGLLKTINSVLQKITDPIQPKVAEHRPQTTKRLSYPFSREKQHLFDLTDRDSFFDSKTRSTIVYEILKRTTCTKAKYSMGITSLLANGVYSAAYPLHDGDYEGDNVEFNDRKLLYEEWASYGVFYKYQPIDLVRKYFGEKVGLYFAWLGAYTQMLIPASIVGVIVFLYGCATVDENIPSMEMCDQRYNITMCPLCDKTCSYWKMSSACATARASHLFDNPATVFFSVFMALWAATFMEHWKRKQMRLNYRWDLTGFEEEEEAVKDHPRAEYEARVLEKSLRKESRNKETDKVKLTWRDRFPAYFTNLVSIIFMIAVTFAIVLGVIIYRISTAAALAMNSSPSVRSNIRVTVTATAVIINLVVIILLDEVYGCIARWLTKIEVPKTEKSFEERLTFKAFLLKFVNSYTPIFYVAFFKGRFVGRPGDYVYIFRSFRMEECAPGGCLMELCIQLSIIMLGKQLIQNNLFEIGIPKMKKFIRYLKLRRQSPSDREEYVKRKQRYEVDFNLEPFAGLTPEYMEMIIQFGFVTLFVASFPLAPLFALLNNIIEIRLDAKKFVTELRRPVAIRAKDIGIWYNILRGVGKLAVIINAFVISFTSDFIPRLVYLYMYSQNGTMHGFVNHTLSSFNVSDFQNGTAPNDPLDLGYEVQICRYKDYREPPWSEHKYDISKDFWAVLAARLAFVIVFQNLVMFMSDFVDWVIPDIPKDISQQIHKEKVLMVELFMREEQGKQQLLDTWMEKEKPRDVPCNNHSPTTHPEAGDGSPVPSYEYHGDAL
ANO1 block: TMEM16A chloride channel inhibitors, primary screen, cell-based, HTS. Anoctamin-1 (Mus musculus), Q8BHY3. HEK293 TMEM16A/YFP iodide influx fluorescence, ionomycin. normalized B-score (activity score, 25-100; higher = stronger inhibition) at 10 µM. actives 1.2% (n = 310,000). AID 588511, 2011;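 active means ratio plate-corrected score three or more library SD toward inhibition, starting fluorescence score within five deviations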;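 further: score derived from kinetic fluorescence span divided by baseline fluorescence per well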
* = called active by the depositor; i = inactive; . = no result shown.

SMILES | GRIN3A LBD mod | CRFR2-BP ag | MPTP block | CRFR2-BP antag | TMEM16A act | ANO1 block
O=C(Nc1ccccc1)Nc1ccc(Nc2ccccc2)cc1 | 29* | 2 | 16 | 18 | i | i
C/C(=N\NC(=O)c1cc2ccccc2cc1O)c1cccs1 | 14* | 12 | 1 | 21 | i | i
COc1ccc(C(=O)Nc2ccc(Nc3ccccc3)cc2)cc1Br | 24* | -1 | 4 | 3 | i | i
Cc1ccc(C(=O)N2CCN(C(=O)CN3CCOCC3)C2)cc1 | -3 | -4 | -1 | 78* | i | i
CC(C(=O)N(C)C1CCCCC1)N1CCC(C(N)=O)CC1 (configuration not stated) | 0 | -1 | 0 | -9 | i | i
O=C(O)CCCc1c(-[n+]2ccccc2)[nH]c2ccccc12 | 0 | 1 | -1 | -6 | i | i
O=C(c1cccc(Br)c1)N1CCCC1 | 13* | 0 | -2 | -5 | i | i
C[C@@H](C(=O)NCCc1ccccc1F)N1C(=O)N2CCc3c([nH]c4ccccc34)[C@@]2(C)C1=O | -3 | -2 | 2 | -4 | i | 25*
CCCN(CCC)Cc1c(C(=O)N/N=C/CCc2ccccc2)nnn1-c1nonc1N | -8 | -1 | -2 | 7 | i | i
Cc1ccc(C(=O)N2CCN(c3cnn(C)c(=O)c3Cl)CC2)cc1 | -1 | 0 | 0 | 5 | i | i
COC(=O)CSc1nnc(CSc2nc(C)cc(C)n2)n1Cc1ccco1 | 14* | 0 | 1 | 2 | i | i
CCOc1ccc(CNC(=O)CN2C(=O)CSc3ccc(S(=O)(=O)N4CCOCC4)cc32)cc1OC | 0 | -1 | -2 | -7 | i | i
CC(=O)Nc1cccc(NC(=O)CSc2ncc(C(=O)Nc3ccc(F)cc3)c(=O)n2C)c1 | 18* | 0 | -2 | 24 | i | i
O=C(CSc1ncnc2ccccc12)Nc1ccc2c(c1)OCO2 | 1 | 0 | -2 | 27 | i | i
O=C(Cc1ccc(F)cc1)Nc1c(C(=O)N2CCN(c3ncccn3)CC2)oc2ccccc12 | 0 | 0 | -2 | 9 | i | i
Cc1nc2nc(C)c(NS(=O)(=O)c3ccc(Cl)s3)c(=O)n2[nH]1 | 1 | 1 | 0 | -2 | i | i
COc1ccc(C(C)NC(=S)NCc2ccc(F)cc2)cc1OC (configuration not stated) | -1 | 1 | 1 | 14 | i | i
O=C(O)Cc1cn(-c2ccccc2)nc1-c1ccc(Cl)cc1 | 12* | -1 | 0 | 17 | i | i
COc1cccc(NC(=O)Nc2ccncc2)c1 | 1 | -2 | 12 | 21 | i | i
CC(C)CN(C(=O)c1ccc(N2CCCC2=O)cc1)c1c(N)n(Cc2ccccc2)c(=O)[nH]c1=O | 0 | 0 | -2 | 0 | i | .
CN(/N=C/c1ccc(O)cc1O)c1ncc(C(F)(F)F)cc1Cl | 26* | -1 | 4 | -5 | i | i
CCCC(=O)Nc1ccc(-c2ccc(NC(=O)CCC)cc2)cc1 | -6 | 1 | -1 | 3 | i | i
Cc1cc(C(=O)CN2C(=O)NC3(CCCc4sccc43)C2=O)c(C)n1-c1ccccc1 (configuration not stated) | 15* | -1 | 1 | -33 | i | i
Cc1ccc(NCCC(=O)c2cccs2)cc1 | 13* | 1 | -4 | 9 | i | i
O=C(COc1ccc(S(=O)(=O)N2CCCC2)cc1)NCc1ccccn1 | -2 | 5 | 0 | 0 | i | i
SMILES | GRIN3A LBD mod | CRFR2-BP ag | MPTP block | CRFR2-BP antag | TMEM16A act | ANO1 block
Oc1ccc(Cl)cc1CNc1ccccn1 | 0 | -1 | 0 | 0 | i | i
Oc1c(Br)cc(Br)cc1CNc1cnc2ccccc2c1 | 24* | 1 | 31 | -4 | i | 25*
CC(C)(C)c1cc(O)c(C(C)(C)C)cc1O | . | . | . | . | . | 100*
Clc1ccc(/C=N\Nc2ccccc2)cc1 | 10* | 1 | 8 | 2 | i | i
COc1cccc2c1C(=N)c1c(O)c3c(c(O)c1C2=O)CC(O)(C(C)=O)CC3OC1CC(N)C(O)C(C)O1 (configuration not stated) | 0 | -2 | 9 | 27 | i | .
CC[C@@]12C(=O)N(c3cccc(Br)c3)C(=O)N1[C@H](c1ccc(F)cc1)[C@@H]1C(=O)N(C3CCCCC3)C(=O)[C@@H]12 | -3 | 4 | 0 | -20 | i | i
COC(=O)C[C@H]1N(S(=O)(=O)c2ccc(C)cc2)C(C(C)C)CC1(C(=O)OC)C(=O)OC (some centres not stated) | . | . | 0 | . | . | .
COc1cc(CC(=O)OCC(=O)Nc2ccc(N(C)C)cc2)cc(OC)c1OC | 1 | 0 | 1 | 2 | i | .
CC(OC(=O)C1=COCCO1)C(=O)NC1(C#N)CCCCC1 (configuration not stated) | 11* | 3 | -1 | -5 | i | .
O=C(NCc1ccccc1CN1CCOCC1)c1ccc(-n2cccn2)cc1 | 0 | -1 | 0 | -17 | i | .
COc1cccc(-c2c(C(=O)N/N=C/c3ccc(C)s3)nnn2-c2nonc2N)c1 | 13* | 1 | -1 | -52 | i | i
CCc1ccc(NC(=S)Nc2ccc3cn[nH]c3c2)cc1 | 14* | -3 | 0 | 0 | i | i
O=S(=O)(c1ccccc1)c1cnn2c(C(F)(F)F)cc(-c3ccc(F)cc3)nc12 | 14* | 1 | 4 | 4 | i | i
COc1cc(NC(=O)c2cc(C)on2)cc(C(=O)Nc2cccc(C(F)(F)F)c2)c1 | 2 | 2 | 18 | 21 | i | i
C=CCNC(=O)C1CC2Cn3c(nc4cc5ccccc5cc43)C2N1C (configuration not stated) | 12* | -3 | 0 | 5 | i | i
O=C(Nc1ccc(Oc2cccnc2)cc1)c1cccc([N+](=O)[O-])c1 | 3 | -1 | 20 | 19 | i | i
COc1ccc(C(CC(=O)O)c2cc(OC)c(OC)c(OC)c2)cc1OC (configuration not stated) | -2 | -1 | -4 | 7 | i | .
CCOc1ccc(C(=O)Nc2cc(NC(=O)c3ccc(OCC)c(Cl)c3)cc(C(=O)O)c2)cc1Cl | 23* | 22 | 0 | -15 | i | .
CC(C)Oc1ccc(C(=O)NNC(=O)c2ccccc2C(=O)O)cc1 | -2 | 0 | 9 | -13 | i | i
COc1ccccc1-c1cc(C(F)(F)F)n2ncc(S(=O)(=O)c3ccccc3)c2n1 | 24* | 2 | 2 | 16 | i | i

Source: PubChem BioAssay
